# Compounds with a hit are over-represented: about 11% of the library has one in this group of screens.
# ALDH1A1 inh = inhibitors of human aldehyde dehydrogenase 1A1; P00352; Purified ALDH1A1, NADH fluorescence, propionaldehyde substrate; Potency, µM (highest dose often 75.3 µM), for the others: top-dose activity, negative = inhibition, usual class: inhibitors; 7.3% of 220,000 active; active = well fitted inhibition curve with a large enough effect, not every such curve was filed as active; inconclusive = small, poorly fitted or top-dose-only effect, or another doubt; inactive = no such curve, though single readings can be large or run the other way;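 note: potency is the fitted concentration of half-maximal effect; plate controls were no enzyme wells and a reference inhibitor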
# HTT ATP protect = Huntington cell model cytoprotection by ATP luminescence; PC12 HTT-Q103 induced, cytoprotection, ATP luminescence, 40 h; Potency, µM (highest dose often 56.4 µM), for inactives: cytoprotection (ATP increase), usual class: activators; 0.14% of 230,000 active; AID 1471; note: potency is the fitted concentration of half-maximal effect; % of control where 0% means no effect; nearly all actives have a fitted effect of over 45% in size
#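 Rat PC12, Q103 Htt exon1-GFP fusion, ecdysone promoter; tebufenozide inducer 100 nM final; compound titration; qHTS, 1500 cells/well; ATPlite luminescent read.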
# HPGD inh = inhibitors of human 15-hydroxyprostaglandin dehydrogenase (HPGD); 4.3% of 150,000 active; P15428; Potency, µM, for inactives: at the top dose activity change, negative = inhibition, actives largely listed as inhibitors; AID 894; purified HPGD, NADH fluorescence kinetic, PGE2 substrate; active = well fitted inhibition curve with a large enough effect, not every such curve was filed as active; inconclusive = small, poorly fitted or top-dose-only effect, or another doubt; inactive = no such curve, though single readings can be large or run the other way; note: potency is the fitted concentration of half-maximal effect; % is set by controls: 0 for no effect and ±100 for the full control effect
# Target sequence (P15428 whole entry, looked up): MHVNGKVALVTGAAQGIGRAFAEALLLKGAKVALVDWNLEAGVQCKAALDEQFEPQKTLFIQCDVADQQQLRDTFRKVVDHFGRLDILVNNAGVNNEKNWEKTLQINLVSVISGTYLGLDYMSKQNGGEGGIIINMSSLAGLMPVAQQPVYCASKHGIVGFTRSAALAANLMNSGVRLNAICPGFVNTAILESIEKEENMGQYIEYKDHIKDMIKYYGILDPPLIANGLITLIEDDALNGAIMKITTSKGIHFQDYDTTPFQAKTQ
#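 20 nM HPGD preincubated 15 min at room temperature with compound in 50 mM Tris-HCl pH 8, 0.01% Tween 20. Started with 1 mM NAD+ and 30 uM prostaglandin E2; NADH fluorescence (360/450 nm) read 5 times over 30-s intervals, last minus first.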
# HttQ103 aggreg = inhibitors of mutant huntingtin aggregate formation in PC12 cells; PC12 HttQ103-GFP aggregates, Acumen cytometry, 40 h; Potency, µM (highest dose often 46.1 µM), for the others: at the highest dose activity change, negative = inhibition, most hits filed as inhibitors; 1.1% of 220,000 active; note: potency is the fitted concentration of half-maximal effect; % is set by controls: 0 for no effect and ±100 for the full control effect; nearly all actives have a fitted effect of over 60% in size
#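 Read-out: GFP aggregate count by laser scanning cytometer (488 nm excitation, 500-530 nm emission, 1–25 µm objects >6 SD above background). Cells: PC12, inducible HTTex1-Q103-GFP, 100 nM tebufenozide; compounds titrated.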
# PNC assembly inh = inhibitors of perinucleolar compartment assembly | AID 2417 | PC3M PTB-GFP, PNC prevalence imaging, 16 h; stronger effect = lower value | 3.1% of 140,000 active | activity change (PNC), negative = inhibition, % at 10 µM;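 active = readout at or below -70, meaning at least 70% loss of cells showing the perinucleolar compartment, a nuclear body marking cancer cells; inconclusive = readout between -30 and a set limit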;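 note: plate controls were DMSO wells for no effect and camptothecin positive control wells for full effect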
#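 PC3M cells stably expressing PTB-GFP, 750–1000 cells/well, treated 16 h at 37 °C with compound (23 nl of library stock), in duplicate. After paraformaldehyde fixation and Hoechst stain, imaged at 20x; PNC prevalence scored by image analysis.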
# GoLoco inh red = inhibitors of human Gai1-RGS12 GoLoco interaction (red fluorophore); P63096; Gai1:RGS12 GoLoco peptide FP, rhodamine, 10 min; 0.44% of 230,000 active; Potency, µM (series often up to 61.6 µM), for the others: top-dose activity, negative = inhibition, hits mostly inhibitors; active = well fitted inhibition curve with a large enough effect, not every such curve was filed as active; inactive = no such curve, though single readings can be large or run the other way; note: potency is the fitted concentration of half-maximal effect; % is set by controls: 0 for no effect and ±100 for the full control effect; nearly all actives have a fitted effect of over 30% in size
# Target sequence (P63096 whole entry, looked up): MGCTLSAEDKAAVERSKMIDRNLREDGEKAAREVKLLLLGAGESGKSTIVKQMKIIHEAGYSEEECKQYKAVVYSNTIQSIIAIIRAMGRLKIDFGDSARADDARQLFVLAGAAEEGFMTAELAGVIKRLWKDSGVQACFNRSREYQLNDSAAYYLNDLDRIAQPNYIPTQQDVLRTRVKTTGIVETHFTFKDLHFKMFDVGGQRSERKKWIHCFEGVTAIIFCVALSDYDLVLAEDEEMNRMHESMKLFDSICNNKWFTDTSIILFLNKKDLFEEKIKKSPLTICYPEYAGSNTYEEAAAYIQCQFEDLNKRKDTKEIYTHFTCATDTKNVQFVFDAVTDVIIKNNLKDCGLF
# * hit, by the source's call; ? = inconclusive; · = no result shown; [ ] = dose if it differs, or a comment. Unless noted, calls come from the whole dose curve; as a rule, active = well fitted curve in the direction sought with a large enough effect; inconclusive = small, poorly fitted or top-dose-only effect, or another doubt; inactive = no such curve, though single readings can be large; an effect the other way counts as inactive or inconclusive.
SMILES,ALDH1A1 inh,HTT ATP protect,HPGD inh,HttQ103 aggreg,PNC assembly inh,GoLoco inh red
NC(=O)c1cc(C(=O)c2ccccc2Cl)c[nH]1,8.9µM*,-25%[10 µM],·,-25%,·,13%
CC(C)(C)NC(=O)CSc1nc2ccc(NC(=O)CSc3nnnn3Cc3ccccc3)cc2s1,4µM*,2%[10 µM],8.9µM*,?,?,19%
COc1cc(C)c(NC(=S)Nc2ccc(Cl)c(Cl)c2)cc1OC,8.9µM*,?,16µM*,?,?,-5%
CCNc1ncnc2c1cnn2C,4%,-44%,·,-13%,·,-2%
CC(C)OC(=O)CSc1nnc(-c2ccccn2)n1N,·,25%[10 µM],·,-2%[9.22 µM],·,5%
COc1cc(N2C(=O)c3ccccc3C2=O)c(Cl)cc1C(=O)OCC(=O)N(C)C,-2%,-19%,·,3%,·,3%
CN(C)c1ccc(C2N3CC4(C)CN2CC(C)(C3)C4O)cc1 (stereo not given),0.89µM*,-18%,-24%,-15%,2,-2%
COC(=O)c1ccc(C(NC(=O)OCc2ccccc2)/C(=C/[C@@H](C)C(=O)NCc2ccc(S(C)(=O)=O)cc2)c2cccnc2)cc1 (stereo not given in full),?,-4%,-8%,·,·,2%
O=C(NCCNC1CCC(c2ccccc2)CC1)c1cccs1 (stereo not given),-11%,14%[10 µM],·,5%[9.22 µM],·,6%
O=C(COc1ccc(Cl)cc1)NCc1ccncc1,10%,-18%,·,-9%,·,9%
O=C(N/N=C/c1ccc(Cl)cc1)C(=O)N1CCCCCC1,-1%,11%[10 µM],·,3%[9.22 µM],·,14%
CC(C)c1ccc(N(C(=O)c2cc3ccccc3oc2=O)C2C=CS(=O)(=O)C2)cc1 (stereo not given),25µM*,41%[10 µM],-18%,16%,2,1%
CCn1cc(C(=O)O)c(=O)c2cc(F)c(N3CCN[C@@H](C)C3)c(F)c21,?,-52%[17.1 µM],?,-4%,·,4%[21.6 µM]
COc1ccc(CN(C(=O)c2cnccn2)C(C(=O)Nc2ccc(F)cc2)c2ccccc2)cc1 (stereo not given),10µM*,21%[10 µM],-9%,-9%,-95*,1%
C/C(CCC(=O)OC[C@@H]1O[C@H](C#Cc2ccccc2)C=C[C@@H]1Oc1ccc(C)cc1)=N/O[C@@H](C)c1cn([C@H](CO)Cc2ccccc2)nn1,-6%[13.5 µM],-13%[10 µM],·,·,·,·
CC1=CC(C)(C)N2C(=O)C(=O)c3cc(OC(=O)c4ccco4)cc1c32,0.63µM*,·,·,·,·,7%
CC(C)NC(=O)CN1CCC(O)(c2ccccc2)CC1,4%,1%,-16%,7%,-8,10%
CCN(CC)CCCN(Cc1cc2cc3c(cc2[nH]c1=O)OCO3)C(=S)Nc1ccccc1OC,?,5%[10 µM],·,1%[9.22 µM],·,7%
CC(=O)C=NCC(=O)O,-4%[13.5 µM],-8%[10 µM],-4%,·,·,7%[14.2 µM]
Clc1nc(-c2cccnc2)nc2scc(-c3ccccc3)c12,?,-20%[10 µM],20µM*,-21%,2,11%
CCOC(=O)c1c(-c2ccco2)csc1NC(=O)CSc1nnc(N)s1,?,-19%,-18%,16%,51,86%
COCCN(C(=O)CNC(=O)c1ccco1)C(C(=O)NC1CCCC1)c1cccs1 (stereo not given),6%,3%[10 µM],-18%,24%,-100*,3%
COc1ccccc1NC(=O)CCC(=O)OCc1cccc([N+](=O)[O-])c1,20%,·,·,25%,·,6%
COc1ccc2nc(NNC(=O)COc3ccccc3)sc2c1,20µM*,-101%,·,4%,·,7%
Cc1nn(-c2ccccc2)c(Cl)c1/C=N/Nc1ccc(S(=O)(=O)Nc2ccccc2C(=O)O)cc1[N+](=O)[O-],?,-36%,16µM*,-7%,27,7%
SMILES,ALDH1A1 inh,HTT ATP protect,HPGD inh,HttQ103 aggreg,PNC assembly inh,GoLoco inh red
CCN(CC)c1ccc(CC(=O)NC(C)Cc2ccccc2)cc1 (stereo not given),10%,-23%,-19%,-3%,-106*,-19%
CSC1=NSC2=NC(=O)/C(=C/c3coc4ccccc4c3=O)C(=N)N12,?,·,?,28%,6,16%
CCN(CC)S(=O)(=O)c1cccc(-c2nnc(-c3ccc(C)cc3)o2)c1,11µM*,-30%,-23%,-11%,?,10%
CN=c1scc(-c2ccccc2F)n1/N=C(\C)c1cccnc1,-7%,-35%[10 µM],·,?,·,6%
CCC1C/C(=C/c2ccco2)C(=O)/C(=C/c2ccco2)C1 (stereo not given),?,0%[10 µM],-10%,?,-119*,3%
C=C(C)CC1(c2ccccc2)Oc2ccccc2-c2nc3cc(Cl)c(Cl)cc3nc21 (stereo not given),-17%[13.5 µM],5%[10 µM],·,·,·,·
O=C1/C(=C/C=C/c2ccco2)SC(=S)N1c1ccc(O)cc1,·,0%[10 µM],·,-16%[9.22 µM],·,95%
C=CCNc1nnc(SC2CC(=O)N(c3ccc(OC)cc3)C2=O)s1 (stereo not given),2µM*,-171%,?,?,-6,-6%
CC(C)CCOc1cccc(C2c3c(oc4ccccc4c3=O)C(=O)N2CCCN2CCOCC2)c1 (stereo not given),·,-22%,·,·,·,·
COc1ccc(Nc2nnc(SCc3cc(=O)n4ccsc4n3)s2)cc1,14µM*,-29%,32µM*,0%,?,8%
CCN(CC)c1ccc(NC(=O)/C=C\c2ccccc2Cl)cc1,-9%,-37%[10 µM],-11%,-15%,-81*,-35%
COc1ccccc1CC(=O)NCC1CCCO1 (stereo not given),-7%,-18%,25µM*,3%,4,-2%
S=c1nc(-c2csc3c2CCCC3)[nH][nH]1,11µM*,4%[10 µM],·,12%[9.22 µM],·,18%
CC(=O)Nc1ccc(OS(=O)(=O)c2ccc(C(C)(C)C)cc2)cc1,13µM*,5%[10 µM],·,-8%[9.22 µM],·,9%
CC(C)C(c1nnnn1C(C)(C)C)N1CCC(Cc2ccccc2)CC1 (stereo not given),22µM*,·,-17%,9%,30,47%
COc1ccc(OC)c(NC(=O)c2cnc(Nc3ccccc3OC)c3ccccc23)c1,?,·,?,1%,17,7%
O=C(Nc1ccccc1)N(C1=NCCC1)c1ccc(OC(F)F)cc1,-1%,-13%,-5%,-3%,4,1%
CCN(CC)S(=O)(=O)c1ccc(C(=O)Oc2coc(CSc3nc(C)cc(C)n3)cc2=O)cc1,2%,23%[10 µM],-9%,15%,48,-2%
CC(=O)NC1=C(OS(=O)(=O)c2ccc(C)cc2)CN(C)C1=O,-7%[13.5 µM],5%[10 µM],-6%,·,·,-1%[14.2 µM]
